The text below walks through data of PubChem BioAssay (NCATS).

Assay [1] concerns the target T1, Hexokinase-4 (Homo sapiens) + Glucokinase regulatory protein (Homo sapiens) (UniProt P35557+Q14397). The assay is described as follows: qHTS assay for inhibitors of recombinant human GCK-GKRP interaction: Diaphorase-coupled assay (AID 743205). Put shortly: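 Signal derives from resorufin generated by diaphorase, linked to GCK turnover of glucose (5 mM) and ATP (0.4 mM). Enzyme complex was added after a 20-minute compound preincubation and monitored for 30 minutes.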

In assay [2] the target is T1, Hexokinase-4 (Homo sapiens) + Glucokinase regulatory protein (Homo sapiens). Put plainly: qHTS assay for inhibitors of recombinant human GCK-GKRP interaction: ADP-Glo assay (AID 743206).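 Further: plate controls were DMSO plus enzyme for no effect and no enzyme for full effect.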 A digest of the protocol:
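Pin-transferred compounds meet a 15 nM GST-GCK/15 nM FLAG-GKRP/2 uM S6P mix (dispense concentrations). ATP is then added to 0.4 mM final with 5 mM glucose, and the reaction runs 60 min at room temperature. ADP is quantified luminescently.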

Assay [3] has the same target. The assay is described as follows: qHTS assay for inhibitors of recombinant human GCK-GKRP interaction: HTRF assay (AID 743207).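 Further: 0% = DMSO with GCK present and -100% = DMSO wells lacking GCK.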 A digest of the protocol:
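Titration screening format: recombinant GST-GCK and FLAG-GKRP at 5 nM, S6P at 2 uM, labelled anti-tag antibodies, 60 min at RT, dual-wavelength HTRF readout.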
In general terms: Quantitative high-throughput screening tests each substance at several concentrations.

Assay [4] can be described thus: qHTS assay for measurement of the activity of small molecule inhibitors on Zika virus induced Caspase-3 activity in human iPSC derived neural progenitor cells (hNPCs) (AID 1224857). Further: % of control where 0% means no effect; nearly all actives have a fitted effect of over 65% in size. Put shortly:
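Caspase-3/7 induction by a 6-hour ZIKV infection was quantified with a luminescent Caspase-Glo 3/7 reagent incubated 30 minutes at room temperature. Compounds were preincubated with hNPCs for 1 hour; inhibition was calculated against uninfected and infected control wells.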

The nature of assay [5]: qHTS assay for measurement of the activity of small molecule inhibitors on Zika virus induced Caspase-3 activity in human astrocytoma cells (AID 1224859).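 Further: plate controls were ZIKV-infected untreated cells for no effect and uninfected cells for full effect.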 A digest of the protocol: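 In SNB-19 cells plated at 250 cells/well and grown 16-20 h, compounds were applied 1 h before ZIKV (2 FFU/cell). Six hours later caspase-3/7 luminescence was recorded.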
In assay [6] the target is Atrial natriuretic peptide receptor 1 (Homo sapiens) (UniProt P16066). The assay is described as follows: Natriuretic polypeptide receptor (hNpr1) antagonism - Pilot screen (AID 1347049; calls by dose curve;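 further: agonist-evoked cGMP luminescence read 20 min after hNppA addition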; further: potency means the concentration at half of the fitted maximal effect). Put shortly:
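cGMP-sensor HEK293/hNpr1 cells, 1500/well, plated overnight at 37C. 2% GloSensor reagent, 2 h RT. Compound (23 nL pin transfer) 30 min RT, baseline luminescence pre-read. 0.1 nM hNppA, 20 min RT, post-read.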

The target in assay [7] is Atrial natriuretic peptide receptor 2 (Homo sapiens) (UniProt P20594). Put plainly: Natriuretic polypeptide receptor (hNpr2) antagonism - Pilot subtype selectivity assay (AID 1347050; calls by dose curve; further: potency means the concentration at half of the fitted maximal effect). A digest of the protocol: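 Luminescence from a genetically encoded cGMP luciferase biosensor in hNpr2-expressing HEK293 cells is read before and 20 min after adding 1 nM hNppC. Test compounds, in interplate 1:5 titrations, are added 30-50 min ahead of the agonist.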
Sequence of Atrial natriuretic peptide receptor 2 (Homo sapiens) (P20594 whole entry, looked up): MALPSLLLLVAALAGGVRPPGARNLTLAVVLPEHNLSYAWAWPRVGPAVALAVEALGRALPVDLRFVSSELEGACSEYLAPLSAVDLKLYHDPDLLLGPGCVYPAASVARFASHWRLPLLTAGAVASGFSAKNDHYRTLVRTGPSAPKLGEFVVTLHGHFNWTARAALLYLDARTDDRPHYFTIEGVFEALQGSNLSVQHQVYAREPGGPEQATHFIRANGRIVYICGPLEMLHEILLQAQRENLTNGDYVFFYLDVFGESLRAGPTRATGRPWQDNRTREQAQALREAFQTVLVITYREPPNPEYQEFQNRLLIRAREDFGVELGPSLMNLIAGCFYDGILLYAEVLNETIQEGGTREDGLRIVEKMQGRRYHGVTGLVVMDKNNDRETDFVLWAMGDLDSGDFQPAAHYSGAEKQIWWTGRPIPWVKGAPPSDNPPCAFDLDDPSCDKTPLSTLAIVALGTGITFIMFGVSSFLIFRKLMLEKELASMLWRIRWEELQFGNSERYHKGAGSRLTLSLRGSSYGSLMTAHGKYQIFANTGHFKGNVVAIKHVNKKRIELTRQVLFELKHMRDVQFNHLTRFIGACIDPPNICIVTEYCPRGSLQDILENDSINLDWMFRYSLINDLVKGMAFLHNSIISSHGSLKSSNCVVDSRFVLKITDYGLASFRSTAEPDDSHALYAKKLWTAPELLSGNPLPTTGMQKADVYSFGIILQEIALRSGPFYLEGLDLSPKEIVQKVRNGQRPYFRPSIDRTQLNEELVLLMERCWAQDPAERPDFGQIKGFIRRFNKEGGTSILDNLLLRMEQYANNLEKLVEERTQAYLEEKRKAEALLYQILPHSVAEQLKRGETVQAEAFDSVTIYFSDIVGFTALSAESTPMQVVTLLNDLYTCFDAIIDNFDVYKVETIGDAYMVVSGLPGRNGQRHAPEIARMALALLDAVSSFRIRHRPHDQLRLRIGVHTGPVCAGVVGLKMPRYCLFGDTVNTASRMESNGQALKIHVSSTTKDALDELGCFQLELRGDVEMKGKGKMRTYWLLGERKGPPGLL

Assay [8] in a line: qHTS Assay for Identifying Gametocytocidal Compounds (AID 743244).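 Further: on the % scale 0 is the no-effect control and ±100 the full control effect; actives lower the fluorescent signal which means gametocytes are killed.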 The note with it: P. falciparum 3D7 stage III-V gametocytes, alamarBlue, 72 h; max response: stronger effect = lower value. A digest of the protocol:
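Late gametocytes (III–V), P. falciparum 3D7; 72 h drug, then 24 h alamarBlue; resazurin reduction read by fluorescence.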

A short description of assay [9]: Natriuretic polypeptide receptor (hNpr1) antagonism - Pilot counterscreen GloSensor control cell line (AID 1347045; calls by dose curve; further: on the % scale 0 is the no-effect control and ±100 the full control effect). A digest of the protocol: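 The SNP-driven cGMP luminescence signal (50 uM, 20 min, room temperature) was measured in GloSensor HEK293 control cells. Compounds were tested as a LOPAC titration series and preincubated for 30-50 min.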
(In general: Counterscreens check selectivity or assay interference.)

Assay [10] in a line: qHTS profiling for inhibitors of Plasmodium falciparum (3D7) proliferation (AID 743322).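 Further: infected erythrocytes exposed to compound for 72 h before lysis; 100% = DMSO vehicle wells and 0% = 0.29 µM artemisinin.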 The note with it: P. falciparum 3D7 proliferation; at 28.7 µM (top of the series). A digest of the protocol:
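Parasite DNA was quantified by SYBR Green I fluorescence (ex 485, em 535 nm) after overnight lysis in saponin/Triton buffer at room temperature. Cultures at 0.3% parasitemia and 2.5% hematocrit were first exposed to compound for 72 h at 37 C; signals were normalised to artemisinin (0.29 uM) and vehicle wells.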

Assay [11] in a line: qHTS profiling for inhibitors of Plasmodium falciparum (DD2) proliferation (AID 743323; call rule not given here). Particulars: lower = more inhibition; at 28.7 µM (top of the series). Put shortly: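 Parasite proliferation measured via DNA-dye fluorescence, as uninfected erythrocytes lack DNA. Cultures at 0.3% parasitemia and 2.5% hematocrit incubated 72 h with compound; signal scaled between vehicle and 0.29 uM artemisinin wells.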

The nature of assay [12]: qHTS profiling for inhibitors of Plasmodium falciparum (HB3) proliferation (AID 743324).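 Further: 100% = DMSO vehicle wells and 0% = artemisinin-treated control wells.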 The note with it: Plasmodium falciparum HB3 blood-stage proliferation; at 28.7 µM (top of the series). Put shortly:
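SYBR Green fluorescence (485 ex/535 em) of lysed cultures, incubated overnight at room temperature in the dark, quantifies parasite DNA. Infected erythrocytes at 0.3% parasitemia and 2.5% hematocrit were exposed 72 h; values normalized to DMSO and 0.29 uM artemisinin controls.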

Assay [13] is described as follows: qHTS assay for cell viability of HEK293 cells (AID 743288). Further: on the % scale 0 is the no-effect control and ±100 the full control effect; nearly all actives have a fitted effect of over 50% in size. The note with it: ATP luminescence (CellTiter-Glo), 18 h; max response: stronger effect = lower value. A digest of the protocol:
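HEK293, 18 h, 37 C, ATP luminescence. Cells at 2,000/well were allowed at least 5 h to settle before dosing; CellTiter-Glo developed 30 min at RT.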

A short description of assay [14]: qHTS assay for cell viability of the p53RE-bla HCT-116 cell line (AID 743292). Further: on the % scale 0 is the no-effect control and ±100 the full control effect; nearly all actives have a fitted effect of over 55% in size. Put shortly: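 CellSensor p53RE-bla HCT-116 cells, 4,000/well, preincubated 5 h at 37 C, then exposed to compounds in DMSO for 16 h at 37 C. Viability read as CellTiter-Glo luminescence (intracellular ATP) after 30 min at room temperature.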

Structures are written as SMILES. Records with an inconclusive call do not appear. Calls of active or inactive are those of the source. Unless noted, the call rests on the fitted dose curve; in most records, active means well fitted curve in the direction sought with a large enough effect; inconclusive means small, poorly fitted or top-dose-only effect, or another doubt; inactive means no such curve, though single readings can be large; an effect the other way counts as inactive or inconclusive.

T1 sequence (P35557 whole entry, looked up): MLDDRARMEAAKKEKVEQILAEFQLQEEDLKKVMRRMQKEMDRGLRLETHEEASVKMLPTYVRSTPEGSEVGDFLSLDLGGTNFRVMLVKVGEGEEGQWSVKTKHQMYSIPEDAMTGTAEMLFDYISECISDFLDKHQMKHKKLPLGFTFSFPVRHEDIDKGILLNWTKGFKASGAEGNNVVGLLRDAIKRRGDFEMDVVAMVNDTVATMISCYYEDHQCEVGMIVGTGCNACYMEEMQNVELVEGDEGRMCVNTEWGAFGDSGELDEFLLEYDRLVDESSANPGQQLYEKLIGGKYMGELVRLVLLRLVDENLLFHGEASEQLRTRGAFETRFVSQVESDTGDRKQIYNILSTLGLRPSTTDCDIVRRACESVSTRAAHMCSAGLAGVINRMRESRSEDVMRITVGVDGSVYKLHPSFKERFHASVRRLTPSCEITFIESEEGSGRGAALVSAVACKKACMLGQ
T1 sequence (Q14397 whole entry, looked up): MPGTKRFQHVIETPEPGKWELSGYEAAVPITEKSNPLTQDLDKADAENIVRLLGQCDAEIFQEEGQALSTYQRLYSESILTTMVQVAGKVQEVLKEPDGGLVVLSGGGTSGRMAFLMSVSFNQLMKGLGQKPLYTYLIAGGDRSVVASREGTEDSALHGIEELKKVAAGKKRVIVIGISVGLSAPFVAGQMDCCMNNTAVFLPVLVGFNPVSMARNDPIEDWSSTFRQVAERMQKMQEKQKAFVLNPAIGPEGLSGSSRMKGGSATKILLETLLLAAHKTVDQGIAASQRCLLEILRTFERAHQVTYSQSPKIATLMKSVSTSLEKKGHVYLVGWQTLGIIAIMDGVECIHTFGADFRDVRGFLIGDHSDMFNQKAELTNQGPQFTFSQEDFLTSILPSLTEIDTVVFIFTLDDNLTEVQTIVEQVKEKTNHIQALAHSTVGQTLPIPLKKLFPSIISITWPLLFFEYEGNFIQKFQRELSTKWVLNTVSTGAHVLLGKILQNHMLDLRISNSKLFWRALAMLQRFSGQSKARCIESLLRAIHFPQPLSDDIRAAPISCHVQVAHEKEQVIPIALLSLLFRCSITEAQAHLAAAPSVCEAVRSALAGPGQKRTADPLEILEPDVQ
Sequence of Atrial natriuretic peptide receptor 1 (Homo sapiens) (P16066 whole entry, looked up): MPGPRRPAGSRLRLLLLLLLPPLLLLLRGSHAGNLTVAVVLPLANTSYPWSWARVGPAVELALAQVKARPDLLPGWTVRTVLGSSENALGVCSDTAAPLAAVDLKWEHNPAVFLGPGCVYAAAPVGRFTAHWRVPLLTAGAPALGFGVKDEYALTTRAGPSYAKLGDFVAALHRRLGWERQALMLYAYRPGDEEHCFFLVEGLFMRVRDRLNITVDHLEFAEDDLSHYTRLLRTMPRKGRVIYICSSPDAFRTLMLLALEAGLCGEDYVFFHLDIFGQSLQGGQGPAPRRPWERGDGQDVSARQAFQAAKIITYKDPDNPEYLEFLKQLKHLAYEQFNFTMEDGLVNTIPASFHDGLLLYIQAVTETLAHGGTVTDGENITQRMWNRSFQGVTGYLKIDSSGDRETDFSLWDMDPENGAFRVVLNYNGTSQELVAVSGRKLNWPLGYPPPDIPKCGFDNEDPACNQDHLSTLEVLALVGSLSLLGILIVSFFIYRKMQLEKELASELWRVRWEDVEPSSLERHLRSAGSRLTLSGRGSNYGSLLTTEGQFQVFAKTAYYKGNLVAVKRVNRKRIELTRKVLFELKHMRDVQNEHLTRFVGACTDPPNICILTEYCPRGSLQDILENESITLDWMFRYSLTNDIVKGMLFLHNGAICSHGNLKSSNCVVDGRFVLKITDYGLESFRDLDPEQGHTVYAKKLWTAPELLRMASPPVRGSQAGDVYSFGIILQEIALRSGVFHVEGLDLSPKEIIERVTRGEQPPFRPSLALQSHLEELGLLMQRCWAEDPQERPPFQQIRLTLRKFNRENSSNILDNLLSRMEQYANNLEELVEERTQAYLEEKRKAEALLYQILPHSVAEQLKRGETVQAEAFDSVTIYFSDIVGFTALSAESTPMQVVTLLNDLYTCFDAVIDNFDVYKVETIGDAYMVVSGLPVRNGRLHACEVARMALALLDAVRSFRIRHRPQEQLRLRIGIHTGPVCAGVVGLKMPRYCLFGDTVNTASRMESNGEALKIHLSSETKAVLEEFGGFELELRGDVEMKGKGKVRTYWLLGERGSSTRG

Take `CC(C)(C)NCC(O)COc1cccc2[nH]c(=O)[nH]c12` (stereo unspecified): the Potency entry in [1], in assay [2], in assay [3], in assay [4], in assay [5] and in assay [6] was “inactive” in each case. The Potency result in assay [7] was “inactive”.

Consider `NC1C=CC=C(C(=O)O)C1` (stereo unspecified), for which the Potency entry in assay [1], in assay [2], in assay [3], in [4], in assay [5] and in [6] was “inactive” throughout. For the same compound, in assay [8], the max response was -5.22% (inactive).

In the case of `NC(Cc1cccc(-c2ccccc2CP(=O)(O)O)c1)C(=O)O` (stereo unspecified), the Potency result in assay [1], in [2], in [3], in assay [4], in assay [5] and in assay [7] was “inactive” each time. Further, the max response in assay [8] is 13.4% (inactive).

For `C=CC1(C)CC(=O)C2(O)C(C)(O1)C(OC(C)=O)C(O)C1C(C)(C)CCC(O)C12C` (stereo unspecified), the Potency entry in [1], in assay [2], in assay [3], in assay [4], in assay [5] and in [7] was “inactive” in each case. In addition, the max response in assay [8] was 15.4% (inactive).

Regarding `CN1CCCC1CCOC(C)(c1ccccc1)c1ccc(Cl)cc1` (stereo unspecified), the Potency entry in assay [1], in assay [2], in assay [3], in assay [4] and in [5] was “inactive” in each case. Further, the Potency in assay [7] is 11.7 µM (active).

As to `O=[N+]([O-])c1cccc2c(Br)[nH]nc12`, the Potency result in assay [1], in assay [2], in [3], in assay [4], in assay [5] and in [6] was “inactive” in each case. Further, the Potency result in assay [7] is “inactive”. The max response in assay [8] is -25.7% (inactive).

In the case of `COC(=O)C(N)Cc1ccc(Cl)cc1` (stereo unspecified), the Potency result in assay [1], in assay [2], in assay [3], in [4], in assay [5] and in assay [6] was “inactive” in each case. For the same compound, the max response in [8] was 4.72% (inactive).

With `Cc1cc(Cn2cnc3c2C[C@@H](C(=O)O)N(C(=O)C(c2ccccc2)c2ccccc2)C3)ccc1N`, the Potency result in assay [1], in assay [2], in assay [3], in assay [4], in assay [9] and in assay [6] was “inactive” each time. In assay [7], the Potency result is “inactive”.

As for `N=C(N)SCCN`, the Potency result in assay [1], in assay [2], in assay [3], in assay [4], in assay [5] and in assay [7] was “inactive” in each case. In addition, the max response in assay [8] is -1.63% (inactive).

Consider `CC(N)=O`, for which the Potency result in [1], in assay [2], in [3], in assay [4], in assay [5] and in [6] was “inactive” in each case. Besides, the max response in assay [8] was 12.7% (inactive).

For the compound `O=C(O)C1CCCNC1` (stereo unspecified), the Potency result in assay [1], in [2], in assay [3], in assay [4], in assay [5] and in assay [6] was “inactive” in each case. In addition, the Potency result in [7] was “inactive”. Further, the max response in [8] was 20.9% (inactive).

In the case of `CCCCOc1cc(CC2CNC(=O)N2)ccc1OC` (stereo unspecified), the Potency result in assay [1], in assay [2], in assay [3], in [4], in assay [5] and in assay [6] was “inactive” each time. Further, the Potency result in assay [7] was “inactive”. In addition, the max response in assay [8] is 22.4% (inactive).

With `Cc1cccc(C)c1OCC(N)C(C)C` (stereo unspecified), the Potency entry in [1], in assay [2], in assay [3], in assay [4], in assay [5] and in [6] was “inactive” throughout. Besides, the Potency result in [7] was “inactive”. Also, the remaining parasite growth % (stronger effect = lower value) in [10] was -0.502%. Further, the activity, percent of control in assay [11] is -0.0581%. Further, the remaining proliferation (% of control), lower = more inhibition in assay [12] is -0.0097%.

With `CC(/C=C/c1cccc(Oc2ccc(F)cc2)c1)N(O)C(N)=O` (stereo unspecified), the Potency entry in assay [1], in [2], in [3], in assay [4], in assay [5] and in assay [6] was “inactive” in each case. For the same compound, the Potency entry in [7] is “inactive”. Moreover, the max response in assay [8] is 13.8% (inactive).

As to `Nc1nc2[nH]c(=O)cnc2c(=O)[nH]1`, the Potency result in [1], in assay [2], in assay [3], in [4], in assay [5] and in [7] was “inactive” in each case.

In the case of `c1ccc2c(c1)CCC[C@H]2Nc1nc2ccccc2[nH]1`, the Potency result in [1], in [2], in assay [3], in [4], in assay [5] and in assay [6] was “inactive” in each case. Also, the Potency entry in assay [7] was “inactive”. The max response in [8] is 12.6% (inactive).

As to `CC(C)(C)c1cc(/C=C(\C#N)C(N)=S)cc(C(C)(C)C)c1O`, the Potency entry in [1], in [2], in assay [3], in assay [4] and in assay [5] was “inactive” throughout. In addition, the max response in assay [8] was 6.59% (inactive). The Potency in assay [6] was 3.38 µM (active); in [7] it was 4.65 µM (active).

Turning to `NC(=O)c1ccccc1`, the Potency entry in assay [1], in [2], in assay [3], in assay [14], in assay [4] and in assay [5] was “inactive” throughout. Besides, the Potency result in [6] and in assay [7] was “inactive” each time. The values for the max response in [8] and in [13] were -3.76% (inactive) and -1.67% (inactive), respectively.

For `CCSC(=N)N`, the Potency entry in assay [1], in assay [2], in [3], in assay [4], in assay [5] and in assay [6] was “inactive” throughout. Moreover, the Potency entry in assay [7] was “inactive”. Moreover, in assay [8], the max response is 12.9% (inactive).

Turning to `O=C(O)c1ccccc1Nc1ccccc1`, the Potency entry in assay [1], in assay [2], in [3], in assay [4], in assay [5] and in assay [6] was “inactive” throughout. Also, the max response in [8] was 4.62% (inactive).

Take `COc1ccccc1N1CCN(CCCCNC(=O)c2ccc3ccccc3c2)CC1`: the Potency result in assay [1], in assay [2], in assay [3], in [4], in assay [5] and in assay [7] was “inactive” each time.

Take `Cc1nc(N=Nc2ccc(C(=O)O)cc2)c(COP(=O)(O)O)c(C=O)c1O`: the Potency entry in assay [1], in [2], in [3], in [4], in [5] and in [6] was “inactive” throughout. In addition, the Potency entry in assay [7] is “inactive”. The max response in [8] was 5.37% (inactive).

As for `C=C1C[C@@]23CC[C@H]4[C@@](C)(CCC[C@@]4(C)C(=O)OC4OC(CO)C(O)C(O)C4O)[C@@H]2CC[C@]1(OC1OC(CO)C(O)C(O)C1OC1OC(CO)C(O)C(O)C1O)C3` (stereo partly specified), the Potency result in assay [1], in assay [2], in assay [4], in assay [5], in assay [6] and in [7] was “inactive” each time.

With `N[C@H](C(=O)O)[C@H](O)C(=O)O`, the Potency entry in assay [1], in assay [2], in [3], in assay [4], in [5] and in [6] was “inactive” throughout. In assay [8], the max response was 13.2% (inactive).

Consider `O=C(O)[C@H]1NCCC[C@H]1C(=O)O`, for which the Potency result in assay [1], in assay [2], in assay [3], in assay [4], in assay [5] and in [6] was “inactive” each time. Besides, the Potency result in assay [7] was “inactive”. Also, the max response in [8] was 8.68% (inactive).
